High-throughput results: PubChem BioAssay, The Scripps Research Institute Molecular Screening Center
Most compounds without a hit are left out; they make up all but 5.7% or so of the library.
ssDAF12 agonist: S. stercoralis DAF-12 nuclear receptor activators, primary screen, cell-based, luminescence, HEK293, GRIP1 co-expression, lit1-tk-luc; Nuclear hormone receptor DAF-12 (Strongyloides stercoralis); HEK293 ssDAF-12/GRIP1 lit1-tk-luc reporter; % of 3 µM dafachronic acid response; activation, % at 6.8 µM; hit rate 1% among 370,000; AID 652126, 2013;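 active means activation above the mean over all tested compounds plus 3 SD, cut at about 0.9% in these data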;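 further: 0% = DMSO-only wells and 100% = 3 µM delta7-dafachronic acid wells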
DAX1 inh-1: DAX1 (NR0B1) inhibitors on StAR promoter, primary screen, cell-based, luminescence, SF-1 (NR5A1), full-length DAX-1. hit rate 1.1% among 370,000. inhibition, % at 6.8 µM. HEK293T StAR-luciferase reporter, SF-1/DAX-1 repression relief. AID 652010, 2013;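 active means inhibition above the mean over all tested compounds plus 3 SD, cut at about 3.6% in these data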;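 further: 0% = DAX-1 cells with DMSO and 100% = cells lacking DAX-1 with DMSO; higher inhibition means more luminescence from relief of DAX-1 repression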
hgDAF12 agonist: H. glycines DAF-12 receptor agonists, primary screen, cell-based, luminescence, HEK293, GAL4 fusion, UAS-luciferase; AID 687014, 2013; HEK293 GAL4-hgDAF12 UAS-luciferase reporter, agonist luminescence; normalized to butyrate control; activation, % at 6.8 µM; hit rate 1.8% among 370,000; Nuclear hormone receptor DAF-12 (Heterodera glycines), GAL4 fusion;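 active means activation above a cutoff set at the mean of all screened compounds plus 3 SD, cut at about 10% in these data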;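 further: 0% = DMSO wells and 100% = sodium butyrate wells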
hcDAF12 agonist: H. contortus DAF-12 nuclear receptor activators, primary screen, cell-based, luminescence, HEK293, lit1-tk-luc reporter; HEK293 hcDAF-12 lit1-tk-luc reporter; 0% DMSO, 100% Δ7-dafachronic acid; activation, % at 6.8 µM; hit rate 1.4% among 370,000; AID 652067, 2013;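 active means activation above the mean of all tested compounds plus 3 SD, cut at about 5.5% in these data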;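 further: 100% = response to 3 µM Δ7-dafachronic acid high control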
AHR activator: AHR activators, primary screen, cell-based, luminescence, luciferase reporter, human; activation, % at 5 µM; AHR-responsive luciferase reporter cells; Aryl hydrocarbon receptor (Homo sapiens), P35869; AID 2796, 2010; hit rate 2.5% among 320,000; in the data active means activation above about 47%;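 further: 0% = vehicle wells and 100% = reference agonist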
DAX1 inh-2: DAX1 (NR0B1) inhibitors, primary screen, cell-based, HEK293, Gal4-DAX1, luciferase luminescence; Nuclear receptor subfamily 0 group B member 1 (Homo sapiens), P51843; HEK293 Gal4-DAX1 luciferase reporter; inhibition, % at 6.75 µM; hit rate 0.99% among 340,000;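 active means inhibition above the mean over all tested compounds plus 3 SD, cut at about 4.2% in these data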;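 further: 0% = DAX1-transfected cells with DMSO and 100% = empty-vector control cells with DMSO; inhibition shows as a rise in luminescence from relieved DAX1 repression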
Target sequence (P51843 207-470 limits assumed): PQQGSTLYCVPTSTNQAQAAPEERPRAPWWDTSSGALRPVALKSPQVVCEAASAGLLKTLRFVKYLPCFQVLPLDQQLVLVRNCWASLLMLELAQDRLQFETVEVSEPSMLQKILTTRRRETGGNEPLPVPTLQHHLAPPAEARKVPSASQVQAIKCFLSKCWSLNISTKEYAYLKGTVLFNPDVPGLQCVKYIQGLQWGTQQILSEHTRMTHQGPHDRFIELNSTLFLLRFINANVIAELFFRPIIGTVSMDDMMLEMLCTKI
Numbers without * were called inactive; x = no result given.

SMILES	ssDAF12 agonist	DAX1 inh-1	hgDAF12 agonist	hcDAF12 agonist	AHR activator	DAX1 inh-2
Cc1cc(C)c2cc(C#N)c(NCCNC(=O)c3ccccc3)nc2c1	0	1	-1	-1	x	x
CC(=O)N1CCc2cc(S(=O)(=O)N3CCOCC3)ccc21	-1	0	0	-1	0	4.6*
CC(C)c1ccc(OCC(=O)NC2=NCCS2)cc1	0	3.7*	7	5	1	1
COc1ccc(-c2c(C#Cc3ccc(N(C)C)cc3)c3ccccc3n2C)cc1	0	1	3	5.8*	25	-1
CSc1nc(C)c(C(=O)Nc2ccccc2)c(C)c1C#N	-2	0	-1	-2	-2	-1
COc1ccc(CN2CCN(S(=O)(=O)c3ccc(NC(C)=O)cc3)CC2)c(OC)c1OC	-1	1	3	-1	9	-1
Cc1ccc(C)c2c1cc(C)c1nnc(SCc3ccccn3)n12	-1	-1	-2	-3	3	1
Cn1c(=O)c2c(ncn2CC(=O)Nc2nc3ccc(F)cc3s2)n(C)c1=O	0	1	8	6.2*	14	2
CN(C)c1nc(-c2ccccc2)ncc1S(=O)(=O)c1ccccc1	0	4.0*	2	-2	2	0
COc1ccc2cc(CCNC(=O)c3cc4ccccc4o3)c(=O)[nH]c2c1	-1	-3	-3	-1	13	-1
Cn1c(Cc2c[nH]c3ccccc23)n[nH]c1=S	1.0*	1	1	4	43	1
NCCCn1c(C(=O)c2ccc(Cl)cc2)c2ccc([N+](=O)[O-])cc2[n+]1[O-]	-1	-2	-5	-1	41	2
CC[C@@]1(C(=O)OC)N[C@H](CN(C)C(=O)c2ccc(C)cc2)[C@@H]2C(=O)N(C)C(=O)[C@@H]21	-1	-1	2	0	-1	0
O=C(COc1ccccc1)Nc1nc(-c2cccnc2)cs1	0	2	-2	0	55*	1
O=S(=O)(Nc1ccc(O)c2ccccc12)c1cccs1	1	-1	-2	6.7*	47	-2
CCOP(=O)(OCC)C(NC(=O)Nc1ccc(Cl)cc1)C(=O)N(CC)CC (stereo not drawn)	1.5*	0	3	0	3	1
c1ccc(C2CSc3ccccc3N2)cc1 (stereo not drawn)	0	1	6	5.6*	19	3
CSc1ccc(/C=C2\C(=N)N3N=C(CC(=O)N4CCCCC4)SC3=NC2=O)cc1	-1	0	1	-2	2	0
NC(=O)c1c(NC(=O)Cn2nc(C(=O)O)c3ccccc3c2=O)sc2c1CCCC2	-1	0	13*	0	1	3
O=C(N/N=C/c1cccnc1)c1cccc(F)c1	-1	1	2	2	12	4.9*
CCCCCCCCN1C(=O)[C@@H](CC(=O)N2CCC(c3ccccc3)CC2)C[C@@]2(C(=O)OC)C1=C[C@H](C(C)(C)C)O[C@@H]2C	-1	1	0	1	x	x
N#C/C(=C(\O)Cc1ccccc1)c1nc2ccccc2[nH]1	-1	-1	0	-1	50*	2
CSc1nc2ccc(NC(=O)NC(=O)c3c(F)cccc3F)cc2s1	-1	1	2	-1	-1	3
CN(C(=O)CSc1nnc(-c2ccncc2)n1-c1ccccc1)C1CCS(=O)(=O)C1 (stereo not drawn)	-1	1	4	0	1	3
Cn1cccc1C(=O)NNC(=O)c1ccccc1Br	0	3	6	1	10	2
SMILES	ssDAF12 agonist	DAX1 inh-1	hgDAF12 agonist	hcDAF12 agonist	AHR activator	DAX1 inh-2
O=C(Nc1ccc(S(=O)(=O)N2CCCC2)cc1)c1ccc(OCC2CCCO2)cc1 (stereo not drawn)	-3	-4	-2	-4	5	-2
CCC(=O)Nc1cccc(C2=NOC3(C2)C[C@H](C(N)=O)N(C(=O)CC#N)C3)c1 (stereo partly drawn)	-1	0	-1	-1	0	0
COC(CNC(=O)c1c[nH]c2ccc(S(=O)(=O)N(C)c3ccc(F)cc3)cc2c1=O)OC	-1	-1	-2	-1	14	0
Nc1ccc2nc(-c3ccccc3)[nH]c2c1	1.7*	2	9	4	67*	1
Cc1cc(SCC(=O)c2ccccc2)n2nc(C)nc2n1	0	0	10	6.2*	4	-1
Cc1cc(C(=O)N/N=C/c2cccn2C)no1	-1	0	3	2	3	0
CCOC(=O)[C@@H]1c2[nH]c3ccccc3c2C[C@@]2(C(=O)OC)C=CCN12	1.5*	0	1	3	x	x
Cc1ccc(NC(=O)c2ncn(CCCN[C@H](C)c3cccc4ccccc34)n2)cc1C	-1	1	4	1	x	1
COc1ccc(C(=O)C(Sc2nnc(C)c(=O)[nH]2)c2ccc(OC)cc2)cc1 (stereo not drawn)	-1	0	2	0	-1	-1
Cc1nn(C)c(C)c1S(=O)(=O)N(CC(=O)NCCCN1CCC(C)CC1)c1ccc(C(C)C)cc1	-1	1	1	0	1	1
COc1ccc(-c2nc(CN3CCN(Cc4cccc(Cl)c4)CC3)c(C)o2)cc1	-1	-1	1	-1	8	5.8*
COc1cc(C2Oc3ccccc3C=C2[N+](=O)[O-])cc(OC)c1OC (stereo not drawn)	-1	-2	-7	-3	x	x
Cc1cccc(NCC(=O)N/N=C\c2c[nH]c3ccccc23)c1	-1	-1	3	2	78*	0
CC1CCCC/C1=N\NC(=S)Nc1ccccc1 (stereo not drawn)	0	1	6	1	60*	3
CCN(CC)c1ccc(C=C2C(=O)OC(C)(C(C)(C)C)OC2=O)cc1 (stereo not drawn)	-1	-1	0	1	0	4.9*
COc1cccc(OCc2nnc(-c3cccs3)o2)c1	-1	3	3	0	8	0
